Experimental data taken from PubChem BioAssay (NCI).
Where “and” joins values, the source holds several entries; their conditions need not be identical. Equal entries are not always repeated. Compounds without any hit were thinned out: in the full panel of roughly 83,000, 20% have a hit.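 Assay: single dose, 48 h. Readout: percent growth (0 = no net growth; negative = cell death). Active: <10.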 Calls of active or inactive are those of the source.

System: MDA-MB-468 breast
Assay: NCI-60 one-dose screen, 48 h (100 = growth as untreated, 0 = no growth, -100 = all killed)
Details: 10 µM unless noted

**Q.** With `NC(N)=Nc1nc2ccccc2o1` as the compound, how does the growth read?
**A.** 106% (inactive)

**Q.** How did the growth turn out when `COc1ccc(/C=C/C(=O)c2c(C)nc3ccccc3c2/C=C/c2ccccc2)c(OC)c1` was run?
**A.** 87% (inactive)

**Q.** With `O=C(NO)c1ccc(Cn2c(=O)n(-c3ccccc3F)c(=O)c3ccccc32)cc1` as the compound, how does the growth read?
**A.** -10.8% (active)

**Q.** `O=C(O)c1ccc2c(c1Sc1ccccc1)C(=O)c1ccccc1C2=O` was tested. Which growth did it give?
**A.** 97.9% (inactive)

**Q.** `CCOC(=O)c1c2c(c(C)n1Cc1ccccc1)-c1nc(N)ncc1CC2` was tested. Which growth did it give?
**A.** 100% (inactive)

**Q.** Which growth does the source give for `Nc1nc(-c2ccccc2Cl)cc(-c2ccc(Cl)cc2Cl)n1` here?
**A.** 18.6% (inactive)

**Q.** With `CC(C)(C)c1ccc(CC(=O)Nc2sc3c(c2C(N)=O)CCC(=O)C3)cc1` as the compound, how does the growth read?
**A.** -13.9% (active)

**Q.** For `Cn1ccc(Nc2nccc(Oc3ccc(C(=O)Nc4cccc(F)c4)c(Cl)c3)n2)c1`, which growth is on record?
**A.** -12.3% (active)

**Q.** How did the growth turn out when `COc1ccc2c3c(c4ccccc4cc13)C(=O)N(CCN(C)CCN)C2=O` was run?
**A.** -76.5% (active)

**Q.** `O=C1Nc2cc(-c3cccc([N+](=O)[O-])c3)ccc2/C1=C/c1ccc[nH]1` was tested. Which growth did it give?
**A.** -7.17% (active)

**Q.** For `Cc1ccc(S(=O)(=O)Oc2ccc3sc4c(CO)ccc(NCCN(C)C)c4c(=O)c3c2)cc1`, which growth is on record?
**A.** -75.1% [100 µM] (active)

**Q.** For `CC(=O)c1ccc2c(c1)N(CCCN1CCN(CCO)CC1)c1ccccc1S2`, which growth is on record?
**A.** 92.3% (inactive) and -79% (active)

**Q.** How did the growth turn out when `c1ccc2c(c1)OC1OC2Oc2ccccc21` was run?
**A.** 97.5% (inactive)

**Q.** How did the growth turn out when `CC(=O)C(C(C)=O)C(c1ccccc1)C(C(C)=O)C(C)=O` was run?
**A.** 98.6% (inactive)

**Q.** Which growth does the source give for `OC(COc1ccccc1Cl)COc1ccccc1Cl` here?
**A.** 102% (inactive)
